An excerpt weighted towards active compounds, which were near 8.1% of everything screened.
KB-V1 cytotox = KB-V1 MDR subline cytotoxicity; KB-V1 MDR cells viability, CellTiter-Glo, 72 h; Potency, µM (highest dose often 46.1 µM), hits mostly cytotoxic; actives 3.4% (n = 400,000); AID 1347076; also: nearly all actives have a fitted effect of over 60% in size
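Cytotoxicity via CellTiter-Glo luminescence after 72 h compound exposure at 37 degrees C. Cells: drug-selected KB-V1 line, DMEM phenol-red free plus 10% FBS. Compounds tested at multiple concentrations; normalized data fitted to concentration-effect curves.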
MCF10A rerep = inducers of DNA re-replication in MCF 10A breast cells. MCF 10A DNA re-replication, Hoechst nuclear intensity, 48 h. Potency, µM (titrated, usually from 46.1 µM), most hits filed as activators. actives 2.9% (n = 350,000). AID 624296; also: nearly all actives have a fitted effect of over 50% in size
ELG1 repair inh = inhibitors of ELG1-dependent DNA repair in HEK293T cells. HEK293T ELG1-luciferase reporter, luminescence, 16 h; DNA damage induced by 5-fluorouridine. Potency, µM (titrated, usually from 46.1 µM), most hits filed as inhibitors. actives 2.3% (n = 330,000); also: nearly all actives have a fitted effect of over 55% in size
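Step one: seed 2,000 cells per well. Step two: pin-transfer compound or DMSO alongside 5-fluorouridine. Step three: incubate 16 hr, 37 °C, 5% CO2. Step four: add ONE-Glo, wait 30 min, read luminescence.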
KB-3-1 cytotox = KB-3-1 parental cell cytotoxicity | KB-3-1 viability, CellTiter-Glo ATP luminescence, 72 h | Potency, µM (doses to about 46.1 µM), most hits filed as cytotoxic | actives 1.4% (n = 400,000); also: nearly all actives have a fitted effect of over 60% in size
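Luminescent ATP read-out (CellTiter-Glo) measures survival of drug-naive KB-3-1 cells after 72 h compound exposure at 37 °C. Titration series was screened from lowest to highest concentration, with DMSO vehicle plates as background controls.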
SW480 rereplic = induces DNA re-replication in SW480 colon adenocarcinoma cells; actives 1.8% (n = 340,000); Potency, µM (titrated, usually from 46.1 µM), hits mostly activators; SW480 DNA re-replication, Hoechst DNA content imaging, 48 h; also: nearly all actives have a fitted effect of over 55% in size
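Treated cells incubate 48 hr (37 C, 5% CO2), are stained 40 min with Hoechst, and nuclear fluorescence is enumerated; a rise in nuclei with high DNA signal marks re-replication.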
Large screens that a line does not name were inactive. Calls follow the shape of the dose curve; as a rule, active = well fitted curve in the direction sought with a large enough effect; inconclusive = small, poorly fitted or top-dose-only effect, or another doubt; inactive = no such curve, though single readings can be large; an effect the other way counts as inactive or inconclusive.

CC1(C)NC(=O)N(CCCOc2ccccc2Br)C1=O	KB-V1 cytotox inconclusive, ELG1 repair inh inconclusive
CCn1c(=O)cc(SCC(=O)Nc2ccc3c(c2)OCO3)c2ccccc21	KB-V1 cytotox 16µM, ELG1 repair inh inconclusive
COc1cccc(-c2cc(C(=O)Nc3nc4ccccc4s3)c3ccccc3n2)c1	KB-V1 cytotox 21µM
COc1ccc(C2/C=C\CN(C(=O)OCc3ccccc3)CC(=O)N2Cc2ccc(F)cc2)cc1 (stereo not drawn)	none
CC1=CC(C)(C)n2c(O)c(N=NC(N)=S)c3cc(C)cc1c32	MCF10A rerep inconclusive, SW480 rereplic 16.4µM
Cc1nn(C)c(C)c1NC(=O)COc1ccc(Cl)cc1	none
O=C1C(C=Nc2ccccc2O)=C(O)c2ccccc21	MCF10A rerep 5.2µM, ELG1 repair inh inconclusive, SW480 rereplic inconclusive
CCOc1ccc(CCNC(=O)COn2nnc3ccc(S(=O)(=O)N4CCOCC4)cc32)cc1OCC	none
CC(=O)Nc1cccc(C(=O)OC(C)C(=O)Nc2ccc(S(=O)(=O)N3CCCC3)cc2)c1 (stereo not drawn)	none
O=C(CCl)N(c1ccc(Cl)cc1)c1c[nH]c2ccccc12	KB-V1 cytotox 18.4µM, MCF10A rerep 2.59µM, ELG1 repair inh 25.9µM, KB-3-1 cytotox inconclusive, SW480 rereplic 20.6µM
O=C(Cn1c(=O)c(C(F)(F)F)nc2ccccc21)Nc1ccc(Br)cc1F	none (no result: MCF10A rerep, ELG1 repair inh, SW480 rereplic)
CCc1ccc(NC(=O)[C@H](NC(=O)[C@@H]2Cc3ccccc3CN2)c2ccccc2)cc1	KB-V1 cytotox inconclusive, ELG1 repair inh inconclusive, SW480 rereplic inconclusive
COc1ccc(-c2csc(NC(=O)CN3C(=O)C4CCCCC4C3=O)n2)c(OC)c1 (stereo not drawn)	none
CCCCOc1ccc(C(=O)N=c2sccn2C)cc1OC	ELG1 repair inh inconclusive
OC[C@H](S)CS	MCF10A rerep 9.44µM, KB-3-1 cytotox inconclusive (no result: ELG1 repair inh)
O=S(=O)(c1ccccc1)C(/C=N\O)/C=C/c1ccccc1 (stereo not drawn)	MCF10A rerep inconclusive
O=C(c1cc(N2C(=O)C3C4CCC(C4)C3C2=O)ccc1Cl)N1CCN(c2ccccc2F)CC1 (stereo not drawn)	KB-V1 cytotox 4.1µM, ELG1 repair inh inconclusive, KB-3-1 cytotox inconclusive, SW480 rereplic inconclusive
Cc1ccc2[nH]c(-c3ccccc3)cc(=O)c2c1	KB-V1 cytotox inconclusive, MCF10A rerep inconclusive, ELG1 repair inh inconclusive, KB-3-1 cytotox 0.29µM, SW480 rereplic inconclusive
COC1=C(N)C(=O)c2nc(C)ccc2C1=O	KB-V1 cytotox inconclusive, KB-3-1 cytotox 4.6µM, SW480 rereplic inconclusive (no result: ELG1 repair inh)
COc1ccccc1NC(=O)CN1CCN(C2c3ccccc3-c3ccccc32)CC1	MCF10A rerep 5.8µM, ELG1 repair inh 3.7µM, KB-3-1 cytotox inconclusive, SW480 rereplic inconclusive
Cn1nnnc1Sc1ncnc2scc(-c3ccc(Cl)cc3)c12	KB-V1 cytotox inconclusive, ELG1 repair inh 16.4µM, KB-3-1 cytotox inconclusive
O=C(N/N=C\c1cn[nH]c1-c1ccccc1)c1ccc([N+](=O)[O-])cc1	KB-3-1 cytotox inconclusive, SW480 rereplic 4.1µM
C1CCCCCC(NCCN2CCNCC2)CCCCC1	KB-V1 cytotox inconclusive, MCF10A rerep inconclusive, ELG1 repair inh inconclusive, KB-3-1 cytotox 16µM, SW480 rereplic inconclusive
CC(C)(C)C(=O)Nc1nc(NC(=O)C(C)(C)C)nc(-c2ccccc2Cl)n1	ELG1 repair inh inconclusive
CC1=Nc2cc(C(=O)NCCCOC(C)C)ccc2Sc2ccccc21	KB-V1 cytotox inconclusive, MCF10A rerep 7.31µM, ELG1 repair inh inconclusive, KB-3-1 cytotox inconclusive, SW480 rereplic inconclusive
N#CC1=C(N)N2C(=C(C#N)C1c1ccccc1)Sc1ccccc12 (stereo not drawn)	none (no result: KB-V1 cytotox, MCF10A rerep, KB-3-1 cytotox, SW480 rereplic)
Cn1nc(C(=O)NC2=NCCS2)ccc1=O	none
COc1ccc2nc(NC(=O)CSc3n[nH]c(N)n3)sc2c1	ELG1 repair inh inconclusive
CCN1C(=O)[C@@H]2[C@@H](c3ccc(-c4ccc(C(C)=O)cc4)c(OC)c3)N3CCC[C@@]3(C(=O)OC)[C@@H]2C1=O	ELG1 repair inh inconclusive
O=C(Nc1nc2c(s1)CCCC2)c1ccc(Br)s1	KB-V1 cytotox 5.2µM, ELG1 repair inh inconclusive, KB-3-1 cytotox 16µM, SW480 rereplic inconclusive
CCN(CC(=O)Nc1ccccc1OC)C(=O)/C=C/c1cccs1	none
Cc1ccc(NC(=O)NNC(=O)Cn2nc(-c3ccccc3)c(-c3ccccc3)c(C#N)c2=O)cc1	MCF10A rerep 1.5µM, KB-3-1 cytotox 6.5µM, SW480 rereplic 2.9µM
CCOC(=O)N1CCC(N(CCN(C)C)C(=S)Nc2cccc(Cl)c2C)CC1	MCF10A rerep inconclusive
CCC(C)[C@H](NC(=O)NCc1ccc(S(N)(=O)=O)cc1)C(=O)OC (stereo partly drawn)	none
Cc1cc(O)c(Sc2ncn[nH]2)cc1NS(=O)(=O)c1ccc(Cl)cc1	KB-3-1 cytotox inconclusive
CCCCC(=O)Nc1ccc(NC(=O)c2cc(OC)c(OC)c(OC)c2)cn1	none
CCCc1nn(C)c2c(=O)[nH]c(-c3ccccc3OCC)nc12	ELG1 repair inh inconclusive
OCCNc1nc(Nc2ccc(O)cc2)nc2ccccc12	none
NS(=O)(=O)c1ccc(NC(=S)Nc2ccc(S(=O)(=O)N3CCCC3)cc2)cc1	none
O=C(c1csc2c1CCCC2)N1CCN(c2ncccn2)CC1	KB-V1 cytotox 16µM
Nc1c(-c2ccccc2)c(CSc2nc3ccccc3[nH]2)nn1-c1cccc(Cl)c1	KB-V1 cytotox inconclusive, MCF10A rerep inconclusive, ELG1 repair inh 2.9µM, KB-3-1 cytotox 23µM, SW480 rereplic inconclusive
Cc1cccc(C)c1NS(=O)(=O)c1ccc(-c2cnc(C3CC3)o2)cc1	KB-V1 cytotox 0.73µM, MCF10A rerep inconclusive, KB-3-1 cytotox 0.023µM, SW480 rereplic inconclusive
COc1cc(OC)c2c(-c3cccc(-c4ccc(C(C)=O)cc4)c3)cc(=O)oc2c1	MCF10A rerep 0.65µM, SW480 rereplic 4.1µM
COc1ccc(-c2cc3nc(NCc4ccc(N(C)C)cc4)n(C)c(=O)c3s2)cc1OC	KB-V1 cytotox inconclusive (no result: MCF10A rerep, ELG1 repair inh, SW480 rereplic)
CCCCN(CC)C(=O)CSc1nc2n[nH]c(C)c2c(=N)n1-c1cccc(C)c1	KB-V1 cytotox inconclusive, ELG1 repair inh inconclusive, SW480 rereplic inconclusive
COc1cc(NC(=O)c2cc3ccccc3cc2O)c(OC)cc1Cl	KB-V1 cytotox inconclusive, MCF10A rerep inconclusive, ELG1 repair inh inconclusive, KB-3-1 cytotox inconclusive
O=S(=O)(Nc1cc2nc3ccccc3nc2n1Cc1ccccc1)c1ccc(Cl)cc1	MCF10A rerep 7.31µM, ELG1 repair inh inconclusive, SW480 rereplic 10µM
CCCCCCC(=O)N(O)C1CC(=O)N(c2ccc(Cl)cc2)C1=O (stereo not drawn)	MCF10A rerep inconclusive, ELG1 repair inh inconclusive, SW480 rereplic 18.4µM
O=C(c1ccco1)N(CCCN1CCOCC1)c1nc(-c2ccc(Cl)cc2)cs1	MCF10A rerep 10µM, ELG1 repair inh 21µM, SW480 rereplic inconclusive
CCOC(=O)CN[C@H]1CCC2C3CC=C4C[C@@H](O)CC[C@]4(C)C3CC[C@@]21C (stereo partly drawn)	none
O=C(Nc1cccc(F)c1)C1CCCN1S(=O)(=O)c1cccc2cccnc12 (stereo not drawn)	none
CC(C)c1c(O)nc(SCCN2CCOCC2)[nH]c1=O	none
O=CN1CCN(C(=S)Nc2ccc(OC(F)F)cc2)CC1	none
COc1cc(OC)cc(C(=O)NC2CCN(CC(=O)Nc3cccc4ccccc34)CC2)c1	ELG1 repair inh 12µM

Screens: PubChem, National Center for Advancing Translational Sciences (NCATS)
